High-throughput results (PubChem)
USP8 block: inhibitors of human USP8 deubiquitinase. Ubiquitin carboxyl-terminal hydrolase 8 (Homo sapiens), P40818. inhibition, % at 20 µM. AID 1645853, 2021. 4.2% of 47,000 active. purified USP8, Ub-rhodamine cleavage fluorescence, 30 min
USP30 block: inhibitors of human USP30 deubiquitinase. Ubiquitin carboxyl-terminal hydrolase 30 (Homo sapiens), Q70CQ3. purified USP30, Ub-rhodamine cleavage fluorescence. inhibition, % at 25 µM. 5.3% of 47,000 active. AID 1645860, 2021
OTUD3 block: inhibitors of human OTUD3 deubiquitinase. purified OTUD3, Ub-rhodamine fluorescence, 2 h. inhibition, % at 25 µM. 0.7% of 47,000 active. OTU domain-containing protein 3 (Homo sapiens), Q5T2D3. AID 1645858, 2021
USP28 block: inhibitors of human USP28 deubiquitinase | 3% of 47,000 active | Ubiquitin carboxyl-terminal hydrolase 28 (Homo sapiens), Q96RU2 | inhibition, % at 25 µM | AID 1645857, 2021 | purified USP28, Ub-rhodamine cleavage fluorescence, 30 min
USP17 inh: inhibitors of human USP17 deubiquitinase. Ubiquitin carboxyl-terminal hydrolase 17-like protein 5 (Homo sapiens), A8MUK1. purified USP17, Ub-rhodamine cleavage fluorescence, 3 h. inhibition, % at 50 µM. 6.5% of 47,000 active. AID 1645855, 2021
USP10 inh: inhibitors of human USP10 deubiquitinase; Ubiquitin carboxyl-terminal hydrolase 10 (Homo sapiens), Q14694; 1.1% of 47,000 active; purified USP10, Ub-rhodamine fluorescence, 60 min; inhibition, % at 20 µM; AID 1645856, 2021
Numbers without * were called inactive. Shown are actives, neighbours in structure and some others; about 13% of the full set was active somewhere. No stated cut-off is given here; in the data, active means inhibition above about 30%; inactive means the rest.

What do the screens show for `O=C(Cc1cc(-c2ccc(F)cc2)on1)Nc1ccccc1C(F)(F)F`?
USP8 block: 11; USP30 block: -54; OTUD3 block: -8; USP28 block: -19; USP17 inh: 39*; USP10 inh: -9

How did O=C(CCCCCn1c(=O)c2sccc2n(CC(=O)c2ccc(F)cc2)c1=O)NCc1ccccc1Cl do in these assays?
USP8 block: 45*; USP30 block: 39*; OTUD3 block: 4; USP28 block: 16; USP17 inh: 19; USP10 inh: 15

How did CCn1c(SCC(=O)c2c(N)n(CC(C)C)c(=O)n(C)c2=O)nnc1-c1ccccc1 do in these assays?
USP8 block: 14; USP30 block: -3; OTUD3 block: -2; USP28 block: -9; USP17 inh: 58*; USP10 inh: 19

What do the screens show for `CCN1C(=O)c2ccccc2Sc2ccc(C(=O)NCc3ccc(C)cc3)cc21`?
USP8 block: 0; USP30 block: 26; OTUD3 block: 5; USP28 block: 38*; USP17 inh: -1; USP10 inh: 9

What do the screens show for `CSc1cccc(NC2c3ccccc3C(=O)N2c2ccccc2C)c1` (centres undefined)?
USP8 block: 2; USP30 block: 10; OTUD3 block: 6; USP28 block: 44*; USP17 inh: 19; USP10 inh: 6

How did Cc1nc(C2(C)CCN(C(=O)Cc3c[nH]c4ccccc34)CC2)c2sccn12 do in these assays?
USP8 block: -15; USP30 block: 4; OTUD3 block: 2; USP28 block: -1; USP17 inh: 2; USP10 inh: -3

What do the screens show for `O=C(NCc1nc2ccccc2[nH]1)c1cccc(S(=O)(=O)N2CCc3ccccc32)c1`?
USP8 block: -61; USP30 block: 59*; OTUD3 block: 13; USP28 block: 29; USP17 inh: 31*; USP10 inh: 7

How did CCC(=O)Nc1nc2cc(NC(=O)Nc3ccc(OC)c(OC)c3)ccc2s1 do in these assays?
USP8 block: -3; USP30 block: -4; OTUD3 block: 0; USP28 block: 19; USP17 inh: -4; USP10 inh: -3

How did Cc1nnn(C23CC4CC(CC(C(=O)Nc5ccc6c(c5)OCO6)(C4)C2)C3)n1 do in these assays?
USP8 block: 58*; USP30 block: 0; OTUD3 block: 1; USP28 block: 9; USP17 inh: 16; USP10 inh: 4

Results for COc1ccc(S(=O)(=O)N2CCc3ccccc32)cc1C(=O)Nc1ccc2c(c1)NC(=O)C(C)O2 (centres undefined) ?
USP8 block: 71*; USP30 block: -17; OTUD3 block: -8; USP28 block: 12; USP17 inh: 21; USP10 inh: 35*

What do the screens show for `O=C(NCCc1nc2ccccc2n1Cc1ccccc1F)c1ccco1`?
USP8 block: 2; USP30 block: 0; OTUD3 block: -3; USP28 block: -2; USP17 inh: 1; USP10 inh: 0

What do the screens show for `O=C(Nc1ccccc1)C1CCN(c2cnc(N3CCCCC3)nc2)CC1`?
USP8 block: 14; USP30 block: -94; OTUD3 block: -20; USP28 block: -6; USP17 inh: 21; USP10 inh: -7

Results for CCc1ccc(NC(=O)COc2ccc(-c3nc(CC)no3)cc2)cc1 ?
USP8 block: -17; USP30 block: 26; OTUD3 block: 4; USP28 block: 2; USP17 inh: 20; USP10 inh: 4

What do the screens show for `COCC(O)CNC(=O)c1ccc2nc(-n3cccc3)sc2c1` (centres undefined)?
USP8 block: -2; USP30 block: -21; OTUD3 block: -3; USP28 block: -4; USP17 inh: -8; USP10 inh: 0

Results for O=C(c1cn(-c2cccc(F)c2)nn1)N1CCN(c2ccccc2)CC1 ?
USP8 block: 1; USP30 block: -140; OTUD3 block: -3; USP28 block: -16; USP17 inh: -10; USP10 inh: -2

Results for O=C(O)CNC(=O)c1ccc2nc(-n3cccc3)sc2c1 ?
USP8 block: -9; USP30 block: -117; OTUD3 block: -18; USP28 block: -17; USP17 inh: -45; USP10 inh: -6

What do the screens show for `Cc1ccccc1Cn1ccc(=O)n(CC(=O)NCC2CCCO2)c1=O` (centres undefined)?
USP8 block: 11; USP30 block: 28; OTUD3 block: 13; USP28 block: 14; USP17 inh: 22; USP10 inh: 5
